In all, about 360,000 compounds went through this assay and about 11,000 (3.1%) were called active. The entries come from a sample that favours actives as a whole. A number with no mark means an inactive call. No stated cut-off is given here; in the data, active means activity change below about -30%; inactive means the rest. Square brackets hold non-standard residues; d marks the D form. Peptide text beside a SMILES is read from it. * marks the point of attachment. PhAc = O=C(Cc1ccccc1)*
On the % scale 0 is the no-effect control and ±100 the full control effect.

D(1A) dopamine receptor (Homo sapiens), sequence (P21728 whole entry, looked up): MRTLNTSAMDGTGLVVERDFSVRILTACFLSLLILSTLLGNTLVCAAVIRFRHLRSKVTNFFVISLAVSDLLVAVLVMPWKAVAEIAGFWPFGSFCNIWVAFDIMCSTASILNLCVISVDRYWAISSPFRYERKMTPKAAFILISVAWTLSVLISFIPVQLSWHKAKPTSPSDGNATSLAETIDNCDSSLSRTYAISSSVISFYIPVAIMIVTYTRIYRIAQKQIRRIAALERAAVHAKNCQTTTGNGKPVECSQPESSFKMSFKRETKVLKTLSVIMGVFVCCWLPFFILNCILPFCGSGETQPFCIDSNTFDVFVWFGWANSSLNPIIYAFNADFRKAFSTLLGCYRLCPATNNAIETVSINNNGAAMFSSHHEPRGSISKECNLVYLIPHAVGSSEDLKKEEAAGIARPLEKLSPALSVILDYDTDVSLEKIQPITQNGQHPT

The target in this assay is D(1A) dopamine receptor (Homo sapiens) (UniProt P21728). Nature of the assay: Antagonist of Human D 1 Dopamine Receptor: qHTS. To be noted: HEK293 TREx D1 cells, calcium flux, dopamine EC80; at 10 µM; stronger effect = lower value. The gist of the method:
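Tetracycline-induced HEK293 Trex D1 cells, force-coupled to calcium, dye-loaded; compounds added and read 180 s, then EC80 dopamine added and calcium flux tracked kinetically another 180 s.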
As for `Cc1cccc(-n2c(SCC(N)=O)nc3c(oc4ccccc43)c2=O)c1`, the activity change, negative = inhibition was -16.4%. Turning to `COc1ccc(OC)c(-n2nnc(-c3nc(-c4cc(OC)c(OC)c(OC)c4)no3)c2C)c1`, the activity change, negative = inhibition is -6.72%. With `CCn1cc(C(=O)NCc2ccc3c(c2)OCO3)c2cc(OC)c(OC)cc2c1=O` the figure was -40.7% (active).

Regarding `Cc1nnc(SCc2cc(=O)c3cc(F)ccc3[nH]2)n1C`, the activity change, negative = inhibition was -67.4% (active).

With `O=C(Nc1ccc(OC(F)(F)F)cc1)c1cc2c(=O)n3ccccc3nc2s1`, the activity change, negative = inhibition is -3.02%. With `CC1CCN(C(=S)c2cccc([N+](=O)[O-])c2)CC1`, the activity change, negative = inhibition is -12.4%. Take `CCOc1ccccc1CNC(=O)Nc1cn(CC(C)C)c(=O)c2ccccc12`: the activity change, negative = inhibition was -9.18%. With `CCOC(=O)[C@H]1[C@H]2COc3cc(OC)ccc3[C@@H]2N2C(=O)N(c3ccc(Br)cc3)C(=O)[C@@]12C` the figure was -55.7% (active); with `CNC(=O)c1ccc(-c2nc(CN3CCc4ccccc43)c(C)o2)cc1`, 6.56%; with `CCc1cc2c(cc3c(=O)n(CC(=O)N4CCN(c5cc(Cl)ccc5C)CC4)ncn32)s1`, 5.41%. With `Cc1ccc(N2CCN(S(=O)(=O)N(C)C)CC2)cc1Cl` the figure was -16.4%. With `O=C(Nc1nc2ccc(S(=O)(=O)N3CCCC3)cc2s1)C1CCCO1` (centres undefined) the figure was -41.4% (active). Regarding `CCCNC(=O)c1ccc(N2CCC3(CC2)CC(c2ccc(Cl)cc2)=NO3)c([N+](=O)[O-])c1`, the activity change, negative = inhibition is -31.3% (active). With `CCCNC(=O)c1ccc(N2CCC3(CC2)CC(c2cccc(Br)c2)=NO3)c(NC(=O)c2ccco2)c1` the figure was -2.71%. On to `Cc1ccc(CCNC(=O)c2ccc(CS(=O)(=O)Cc3cccc(C)c3)o2)cc1`, for which the activity change, negative = inhibition is -10.5%. With `COc1ccc(O)c(C(=O)c2cnc3onc(C(C)C)c3c2)c1` the figure was -33.3% (active); with `CCOc1ccc(Br)cc1CSC(=N)N`, 2.93%. With `CC1CN(CCCOc2ccccc2-c2ccccc2)CC(C)O1` (centres undefined) the figure was 13.9%; with `COc1ccccc1-c1nnc(C2CCN(C(=O)c3ccc(Cl)cc3)CC2)o1`, -12.2%; with `COc1c(Cl)cc(C(=O)N(Cc2ccccc2F)C2CCS(=O)(=O)C2)cc1Cl` (centres undefined), -0.91%. With `COC(=O)c1cc(NC(=O)c2sc3ccccc3c2Cl)cc(C(=O)OC)c1` the figure was 5.62%; with `CN(CC(=O)Nc1cccc(C(F)(F)F)c1)S(=O)(=O)c1cccs1`, -18.7%.

As to `CCC(C(=O)OCC(=O)Nc1ccccc1-c1ccccc1)c1ccccc1` (centres undefined), the activity change, negative = inhibition was 5.02%. With `CCOC(=O)c1c(CN2CCOCC2)n(-c2ccccc2)c2ccc(O)cc12` the figure was 2.3%; with `CCS(=O)(=O)N1CCc2cc(C(=O)NCc3ccc(OC)cc3)ccc21`, 1.59%. With `CCOc1ccc(Nc2nc3c(S(=O)(=O)c4cccc(Cl)c4)nnn3c3ccsc23)cc1` the figure was -38.1% (active); with `CCc1ccccc1NC(=O)c1ccc2nc(CCc3ccccc3)oc2c1`, -9.13%. With `Cc1cccc(NC(=O)c2nc(S(=O)(=O)Cc3ccccc3)ncc2Cl)c1` the figure was -28.7%; with `Cc1cccc(N(C)C(=O)CS(=O)(=O)c2cccc3nsnc23)c1`, 9.37%. Consider `COc1ccc(N=C2SC(C(=O)Nc3ccc(F)cc3)CC(=O)N2C)cc1` (centres undefined), for which the activity change, negative = inhibition was 5.67%.

In the case of `CCC(=O)N1CCc2cc(CNS(=O)(=O)c3ccc(Br)s3)ccc21`, the activity change, negative = inhibition was -7.89%. On to `CCOC(=O)c1cccc(NC(=O)Cn2cnc3nc4c(cc3c2=O)CCCC4)c1`, for which the activity change, negative = inhibition is 17.9%. For the compound `O=C(Cn1c(-c2ccc(Cl)cc2)noc1=O)N1CCN(c2ccccc2F)CC1`, the activity change, negative = inhibition was -13.7%. With `COc1c(O)ccc2c1CN1CCc3cc4c(cc3C1C2)OCO4` (centres undefined) the figure was -67.5% (active). With `O=C(Nc1cccc2cccnc12)C(F)(F)F` the figure was 5.04%; with `Cc1ccc2c(=O)c(C(=O)c3ccc(Cl)cc3)cn(CC(=O)NC3CCCCC3)c2n1`, -2.17%; with `CCC(=O)N1CCN=C1SCc1ccc(F)cc1`, -8.09%. With `CCC(=O)N1CCc2cc(S(=O)(=O)NC(C(=O)Nc3ccc(C(C)=O)cc3)C(C)C)ccc21` (centres undefined) the figure was -1.32%; with `CC(C)CNc1ncnc2c1cnn2Cc1ccc(Cl)cc1`, 3%.

With `Cc1ccc(Cl)cc1N(C)C(=O)C1CCCN(c2ncnc3onc(-c4ccc(F)cc4)c23)C1` (centres undefined), the activity change, negative = inhibition is 3.58%. With `CC(C)(C)C(=O)NCCCNc1ccc([N+](=O)[O-])cc1` the figure was -35.6% (active); with `COc1ccc(OCC(O)CN(C)C(=O)C(C)Oc2ccccc2)cc1` (centres undefined), -13.9%. With `CN1C(=O)c2[nH]nc(-c3ccc(F)cc3)c2C1c1ccccn1` (centres undefined) the figure was -12.2%; with `COc1ccc(/C(O)=C2/C(=O)C(=O)N(CC3CCCO3)C2c2ccc(OC)c(OC)c2)cc1` (centres undefined), -3.45%; with `N#C/C(=C\c1ccccc1F)c1nc2ccccc2c(=O)[nH]1`, -3.28%. With `Cc1nc(N2CCN(c3ccccn3)CC2)c2c(C)c(C(=O)Nc3ccc(F)cc3)sc2n1` the figure was 1.11%; with `Cc1ccccc1NC(=O)Cn1c(=O)n(CC2CCC(C(=O)NCCc3ccccc3)CC2)c(=O)c2ccccc21` (centres undefined), -13.6%. With `O=C(CC(=O)Nc1ccc(Cl)c(Cl)c1)N/N=C/c1ccc(O)cc1`, the activity change, negative = inhibition is -37.9% (active). Regarding `COc1ccc(OC)c(NC(=O)CN2CCCN(Cc3cc(C)ccc3C)S2(=O)=O)c1`, the activity change, negative = inhibition was 2.17%. With `CCOC(=O)c1ccc(NC(=O)CSc2nc3c([nH]c4ccccc43)c(=O)n2C)cc1` the figure was -5.11%; with `Cc1nnc(C)n1-c1ccc(C(=O)Nc2cccc(Br)c2)cc1`, -6.55%; with `CC(Nc1nc(N2CCCC2)nc2ccccc12)c1ccccc1` (centres undefined), -25.4%. With `O=C1CCCN1C(=O)COc1ccc([N+](=O)[O-])cc1` the figure was -83.3% (active); with `Cn1cc(S(=O)(=O)Nc2ccc(Cl)cc2Cl)c(=O)n(C)c1=O`, 1.88%; with `COc1ccccc1CCNS(=O)(=O)c1cc2c3c(c1)C(C)C(=O)N3CCC2` (centres undefined), -6.83%. With `Cc1ccc(NC(=O)CSc2nc3c([nH]c4ccccc43)c(=O)n2-c2ccccc2)cc1Cl` the figure was -8.44%; with `CCC(Cc1ccccc1)NS(=O)(=O)c1ccc2c(c1)NC(=O)CS2` (centres undefined), -0.0752%; with `COc1cccc(-c2cccc(NC(=O)C3CCN(C4CCC4)CC3)c2)c1`, 30.7%. As to `Cc1cc(O)c(C(c2ccccc2)N2CCN(c3ccccc3F)CC2)c(=O)n1Cc1ccco1` (centres undefined), the activity change, negative = inhibition was -28.1%.

As to `Cc1c(N=Nc2ccc(N(C)C)cc2)c(=O)n(-c2ccccc2)n1C`, the activity change, negative = inhibition was -0.41%.

As for `CSc1ccc(CCNC(=O)c2ccc3c(c2)nc2n3CCOC2)cc1`, the activity change, negative = inhibition is 11.3%. In the case of `COc1ccc2c(c1)CCc1c(C(=O)Nc3cc(C)ccc3O)noc1-2`, the activity change, negative = inhibition is -13.5%.

For the compound `CCOC(=O)c1c(C)[nH]c(C)c1S(=O)(=O)N1CCCC(C(=O)NCc2ccccc2Cl)C1` (centres undefined), the activity change, negative = inhibition is -3.63%.

For `OCCNCc1cccc(OCc2ccccc2Cl)c1`, the activity change, negative = inhibition is 0.511%. Turning to `Cc1c(CNC(C)c2ccccc2)c(C(=O)O)c(C)n1Cc1c(F)cccc1Cl` (centres undefined), the activity change, negative = inhibition was 18.6%. With `COc1ccc(CCNC(=O)c2ccc(-n3c(C)cc4c3CCCC4)cc2)cc1OC` the figure was -15.3%; with `CCOC(=O)N1CCc2c(sc(NCc3cccc(F)c3)c2C(=O)Nc2ccccc2OCC)C1`, -17.6%; with `CCOc1ccc(CCNC(=O)c2cc3c(=O)n(C)c4ccccc4c3n2C)cc1`, -46.8% (active). With `CC(C)C[C@@H](NC(=O)[C@H]1CCCN1C(=O)Cc1ccccc1)C(N)=O` (PhAc-[dP]-[dL]-NH2) the figure was 30%; with `CCOC(=O)C1CCN(C(=O)C2CCN(S(=O)(=O)N3CCCC3)CC2)CC1`, -2.4%. On to `CCn1cc(C(=O)N2CCN(c3cc(Cl)ccc3C)CC2)c(=O)c2cc(S(=O)(=O)N3CCCC3)ccc21`, for which the activity change, negative = inhibition was -6.15%.

As for `COc1cc(NC(=S)NCc2ccco2)c(OC)cc1Cl`, the activity change, negative = inhibition was -9.33%.

As to `Cc1cccc(S(=O)(=O)c2cn(Cc3ccccc3)c3cc(N4CCOCC4)c(F)cc3c2=O)c1`, the activity change, negative = inhibition is 0.0166%. With `CN1CN(C)c2ccc([N+](=O)[O-])c3cccc1c23` the figure was 1.14%; with `COc1ccc(OCC(=O)NCCS(=O)(=O)N2CCN(c3ccc(F)cc3)CC2)cc1`, -3.53%; with `CCOc1ccc(Nc2ncnc3scc(-c4ccc(OC)cc4)c23)cc1`, 13.2%.

On to `Cc1nn2c(=O)cc(COC(=O)CNC(=O)c3ccc(F)cc3)nc2s1`, for which the activity change, negative = inhibition was -1.13%. Turning to `O=C(NCCc1c[nH]c2ccccc12)C1CCN(Cc2ccc(Br)cc2)CC1`, the activity change, negative = inhibition was -56.3% (active). With `O=C(CSc1nnc(-c2cccs2)n1Cc1ccco1)c1ccc2c(c1)OCO2` the figure was -31.7% (active); with `COCCNS(=O)(=O)c1cc(-c2nn3c(C)nnc3c3ccccc23)ccc1C`, -4.16%. With `O=C1Nc2cc(Cl)c(Cl)cc2N(O)N1c1ccccc1Cl` the figure was -7.41%. With `Cc1ccc(Cl)cc1-c1ccc(/C=N/n2cnnc2)o1` the figure was -37.1% (active).

With `O=C(CCS(=O)(=O)c1ccc2c(c1)NC(=O)CO2)Nc1cccc(C(F)(F)F)c1`, the activity change, negative = inhibition was 1.28%. Turning to `COc1ccc(Cn2ccn(CC(=O)Nc3cc(C)ccc3C)c(=O)c2=O)cc1`, the activity change, negative = inhibition was 10.1%.

The values are drawn from PubChem BioAssay AID504652 (National Center for Advancing Translational Sciences (NCATS), 2011).
